Laboratory results reported in PubChem BioAssay AID1159580 (chemical genetic matrix, 2015).
Where “and” joins values, the source holds several entries; their conditions need not be identical. Equal entries are not always repeated. In all, about 5,500 compounds went through this assay and about 2,000 (36%) were called active. About 18% were inconclusive and are not listed. Cut-off read from the data, not from the text of the source: active = normalized growth mostly below about 0.91 (no sharp cut-off); inconclusive = no clear call, values can overlap the other calls; inactive = mostly above about 0.92. The list shows a part of the results.

Test: chemical genetic growth profiling, strain panel (AID 1159580);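 note: tested at 20 µM; growth read once vehicle control cultures reached saturation at 30 °C; 1 = growth at the plate median or of vehicle wells; lower values mean less growth of the strain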
Conditions: growth OD

Measured: normalized growth

CCc1cccc2c3c([nH]c12)C(CC)(CC(=O)O)OCC3 (stereo not given)
inactive: S. cerevisiae deletion strains, locus YKL009W, strain mrt4, active compounds read low 0.965 | S. cerevisiae deletion strains, locus YKL068W, active compounds read low 1 | S. cerevisiae deletion strains, locus YKL085W, strain MDH1 (second series), active compounds read low 0.992 | S. cerevisiae deletion strains, locus YKL085W, strain MDH1, active compounds read low 0.992 | S. cerevisiae deletion strains, locus YKL160W, strain elf1, active compounds read low 0.975 | S. cerevisiae deletion strains, locus YKL190W, strain CNB1, active compounds read low 1 | S. cerevisiae deletion strains, locus YKR001C, strain vps1, active compounds read low 0.98 | S. cerevisiae deletion strains, locus YKR026C, strain gcn3, active compounds read low 0.987 | S. cerevisiae deletion strains, locus YKR091W, strain srl3, active compounds read low 0.978 | S. cerevisiae deletion strains, locus YLL001W, strain dnm1, active compounds read low 0.961 | S. cerevisiae deletion strains, locus YLL026W, active compounds read low 0.99 | S. cerevisiae deletion strains, locus YLL041C, strain sdh2, active compounds read low 0.976 | S. cerevisiae deletion strains, locus YLR027C, strain aat2, active compounds read low 0.987 | S. cerevisiae deletion strains, locus YLR039C, strain RIC1, active compounds read low 0.989 | S. cerevisiae deletion strains, locus YLR058C, strain SHM2, active compounds read low 1.01 | S. cerevisiae deletion strains, locus YLR102C, strain apc9, active compounds read low 1 | S. cerevisiae deletion strains, locus YLR113W, strain HOG1, active compounds read low 0.938 | S. cerevisiae deletion strains, locus YLR221C, strain rsa3, active compounds read low 0.993 | S. cerevisiae deletion strains, locus YLR258W, strain gsy2, active compounds read low 0.994 | S. cerevisiae deletion strains, locus YLR262C, strain YPT6 (second series), active compounds read low 0.93 | S. cerevisiae deletion strains, locus YLR262C, strain YPT6, active compounds read low 0.978 | S. cerevisiae deletion strains, locus YLR268W, strain sec22, active compounds read low 1.05 | S. cerevisiae deletion strains, locus YLR320W, strain mms22, active compounds read low 1.01 | S. cerevisiae deletion strains, locus YLR330W, strain CHS5, active compounds read low 1.01 | S. cerevisiae deletion strains, locus YLR342W, strain FKS1 (second series), active compounds read low 1.03 | S. cerevisiae deletion strains, locus YLR342W, strain FKS1, active compounds read low 0.985 | S. cerevisiae deletion strains, locus YLR357W, strain rsc2, active compounds read low 0.918 | S. cerevisiae deletion strains, locus YLR370C, strain arc18, active compounds read low 0.973 | S. cerevisiae deletion strains, locus YLR371W, strain rom2, active compounds read low 0.987 | S. cerevisiae deletion strains, locus YLR384C, strain iki3, active compounds read low 0.967 | S. cerevisiae deletion strains, locus YLR418C, strain cdc73, active compounds read low 0.995 | S. cerevisiae deletion strains, locus YML016C, strain PPZ1, active compounds read low 1 | S. cerevisiae deletion strains, locus YML032C, strain rad52, active compounds read low 1.01 | S. cerevisiae deletion strains, locus YML120C, strain ndi1, active compounds read low 0.977 | S. cerevisiae deletion strains, locus YML124C, strain tub3, active compounds read low 1 | S. cerevisiae deletion strains, locus YMR058W, strain fet3, active compounds read low 0.993 | S. cerevisiae deletion strains, locus YMR078C, strain ctf18, active compounds read low 1 | S. cerevisiae deletion strains, locus YMR125W, strain sto1, active compounds read low 0.924 | S. cerevisiae deletion strains, locus YMR129W, active compounds read low 0.972 | S. cerevisiae deletion strains, locus YMR205C, strain PFK2, active compounds read low 0.98 | S. cerevisiae deletion strains, locus YMR223W, strain ubp8, active compounds read low 0.99 | S. cerevisiae deletion strains, locus YMR231W, strain pep5, active compounds read low 0.967 | S. cerevisiae deletion strains, locus YMR263W, strain SAP30, active compounds read low 1.01 and 1 | S. cerevisiae deletion strains, locus YMR307W, strain GAS1, active compounds read low 0.923 and 1.01 | S. cerevisiae deletion strains, locus YNL067W, strain RPL9B, active compounds read low 1.02 | S. cerevisiae deletion strains, locus YNL071W, strain lat1, active compounds read low 0.988 | S. cerevisiae deletion strains, locus YNL128W, strain TEP1, active compounds read low 1.01 | S. cerevisiae deletion strains, locus YNL153C, strain GIM3, active compounds read low 1.02 | S. cerevisiae deletion strains, locus YNL175C, strain NOP13, active compounds read low 0.994 | S. cerevisiae deletion strains, locus YNL183C, strain NPR1, active compounds read low 0.93 | S. cerevisiae deletion strains, locus YNL197C, strain WHI3, active compounds read low 0.954 | S. cerevisiae deletion strains, locus YNL209W, strain ssb2, active compounds read low 0.972 | S. cerevisiae deletion strains, locus YNL224C, strain SQS1, active compounds read low 0.987 | S. cerevisiae deletion strains, locus YNL233W, strain BNI4, active compounds read low 1.01 | S. cerevisiae deletion strains, locus YNL248C, strain rpa49, active compounds read low 0.981 | S. cerevisiae deletion strains, locus YNL250W, strain rad50, active compounds read low 0.992 | S. cerevisiae deletion strains, locus YNL271C, strain bni1, active compounds read low 1.01 | S. cerevisiae deletion strains, locus YNL298W, strain CLA4, active compounds read low 0.984 | S. cerevisiae deletion strains, locus YNL307C, strain MCK1, active compounds read low 1 | S. cerevisiae deletion strains, locus YNL322C, strain KRE1 (second series), active compounds read low 0.965 | S. cerevisiae deletion strains, locus YNL322C, strain KRE1, active compounds read low 1 | S. cerevisiae deletion strains, locus YNR049C, strain mso1, active compounds read low 0.963 | S. cerevisiae deletion strains, locus YNR052C, strain pop2, active compounds read low 1.01 | S. cerevisiae deletion strains, locus YOL006C, strain TOP1, active compounds read low 1.08 | S. cerevisiae deletion strains, locus YOL012C, strain htz1 0.943 | S. cerevisiae deletion strains, locus YOL147C, strain pex11, active compounds read low 1 | S. cerevisiae deletion strains, locus YOR001W, strain rrp6, active compounds read low 0.949 | S. cerevisiae deletion strains, locus YOR061W, strain CKA2, active compounds read low 1.01 | S. cerevisiae deletion strains, locus YOR069W, strain VPS5, active compounds read low 1 | S. cerevisiae deletion strains, locus YOR070C, strain gyp1, active compounds read low 0.981 | S. cerevisiae deletion strains, locus YOR080W, strain dia2, active compounds read low 0.972 | S. cerevisiae deletion strains, locus YOR083W, strain WHI5 (second series), active compounds read low 0.978 | S. cerevisiae deletion strains, locus YOR083W, strain WHI5, active compounds read low 0.987 | S. cerevisiae deletion strains, locus YOR106W, strain vam3, active compounds read low 0.969 | S. cerevisiae deletion strains, locus YOR136W, strain idh2, active compounds read low 0.998 | S. cerevisiae deletion strains, locus YOR144C, strain elg1, active compounds read low 1 | S. cerevisiae deletion strains, locus YOR184W, strain ser1, active compounds read low 1.01 | S. cerevisiae deletion strains, locus YOR231W, strain MKK1, active compounds read low 0.986 | S. cerevisiae deletion strains, locus YOR265W, strain rbl2, active compounds read low 1 | S. cerevisiae deletion strains, locus YOR270C, strain vph1, active compounds read low 0.969 | S. cerevisiae deletion strains, locus YOR290C, strain snf2, active compounds read low 1 | S. cerevisiae deletion strains, locus YOR316C, strain cot1, active compounds read low 1 | S. cerevisiae deletion strains, locus YPL051W, strain arl3, active compounds read low 0.994 | S. cerevisiae deletion strains, locus YPL055C, strain LGE1, active compounds read low 0.989 | S. cerevisiae deletion strains, locus YPL078C, strain atp4, active compounds read low 0.963 | S. cerevisiae deletion strains, locus YPL106C, strain sse1, active compounds read low 1.03 | S. cerevisiae deletion strains, locus YPL240C, strain hsp82, active compounds read low 0.976 | S. cerevisiae deletion strains, locus YPL241C, strain CIN2, active compounds read low 1.01 | S. cerevisiae deletion strains, locus YPL256C, strain CLN2, active compounds read low 0.981 | S. cerevisiae deletion strains, locus YPR119W, strain clb2, active compounds read low 1.01 | S. cerevisiae deletion strains, locus YPR141C, strain kar3, active compounds read low 1 | S. cerevisiae deletion strains, locus YPR163C, strain tif3, active compounds read low 1.01 | S. cerevisiae deletion strains, locus YPR167C, strain met16, active compounds read low 1.01 | S. cerevisiae deletion strains, strain wtn01, active compounds read low 0.994 | S. cerevisiae strains, strain wild type, active compounds read low 0.999
